Assay [1] in a line: Nuclear factor erythroid 2-related factor 2/antioxidant responsive element (Nrf2/ARE) small molecule agonists: luciferase reporter gene qHTS assay in human keratinocytes (AID 1919969; further: nearly all actives have a fitted effect of over 35% in size; further: potency means the concentration at half of the fitted maximal effect). (In a reporter assay the amount or activity of a reporter protein is the signal.)
The target of assay [2] is Gonadotropin-releasing hormone receptor (Homo sapiens) (UniProt P30968). The experiment in a line: Human gonadotropin-releasing hormone receptor (GnRHR) small molecule agonists, calcium flux assay in GnRHR-HEK293 cells (AID 1920063). Further: nearly all actives have a fitted effect of over 35% in size. In outline: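 Compounds dissolved in DMSO are pin-transferred onto dye-loaded GnRHR-HEK293 cells, which were seeded 18 h before at 37 C/5% CO2. Calcium signal is read as fluorescence intensity at 1 s intervals for 3 min.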
Chain of Gonadotropin-releasing hormone receptor (Homo sapiens) (P30968 whole entry, looked up): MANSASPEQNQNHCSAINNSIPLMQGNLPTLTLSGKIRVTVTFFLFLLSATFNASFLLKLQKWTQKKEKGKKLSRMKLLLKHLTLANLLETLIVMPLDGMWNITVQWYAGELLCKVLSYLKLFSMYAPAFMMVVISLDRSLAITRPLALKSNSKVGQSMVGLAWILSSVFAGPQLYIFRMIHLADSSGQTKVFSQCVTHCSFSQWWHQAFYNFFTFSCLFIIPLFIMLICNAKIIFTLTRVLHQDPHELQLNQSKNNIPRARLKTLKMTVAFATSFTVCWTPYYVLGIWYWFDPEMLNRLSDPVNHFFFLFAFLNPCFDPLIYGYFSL
In general terms: A change in cytosolic calcium serves as a functional read-out for many receptors and channels.

Assay [3] has as its target KiSS-1 receptor (Homo sapiens) (UniProt Q969F8). Put plainly: Human kisspeptin (KISS1R) small molecule agonists, calcium flux assay in KISS1R-HEK293 cells (AID 1920064; active means well fitted activation curve with a large enough effect in the repeat runs). In outline:
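Cell line: HEK293, stable human KISS1R. Dye loading 1 h at 37 C after 18 h culture. Read: kinetic fluorescence, 480/540 nm, 3 min at 1 s intervals.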

The nature of assay [4]: G protein-coupled receptor (GPCR) small molecule agonists, calcium flux assay: HEK293 wild type cell line counter screen (AID 1920065). The method, boiled down:
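Tox21 10K compounds, 15 concentrations each in triplicate, pin-transferred in DMSO onto dye-loaded cells; kinetic read at 480/540 nm for 3 min, 1 s intervals.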

A short description of assay [5]: p53 small molecule agonists, cell-based qHTS assay with rat liver microsomes (AID 1963578). In outline:
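Compound in DMSO added to p53RE-bla cells 5 h post-plating; rat microsomes/NADPH 0.5 mg/mL final; 16 h, 37 C; LiveBLAzer 2 h RT.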
For orientation: qHTS replaces the single test concentration by a dilution series.

The nature of assay [6]: p53 small molecule agonists, cell-based qHTS assay with human liver microsomes: qHTS cell viability counter screen (AID 1963579). Further: nearly all actives have a fitted effect of over 45% in size. In outline:
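HLM-supplemented (0.5 mg/mL final) and NADPH-supplemented (0.5 mg/mL final) p53RE-bla cultures, 4,000 cells per well, were dosed with compounds in DMSO for 16 h at 37 C; luminescent ATP detection (CellTiter-Glo, 30 min, room temperature) quantified surviving cells.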

The nature of assay [7]: p53 small molecule agonists, cell-based qHTS assay with rat liver microsomes: qHTS cell viability counter screen (AID 1963580). Further: nearly all actives have a fitted effect of over 45% in size. In outline:
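Counter screen for cytotoxicity under metabolic activation: rat liver microsomes and NADPH, 0.5 mg/mL final each, added with compounds to p53RE-bla HCT-116 cells; 16 h at 37 C, then ATP luminescence read.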

A short description of assay [8]: p53 small molecule agonists, cell-based qHTS assay (AID 1963582; active means well fitted activation curve with a large enough effect in the signal ratio in the repeat runs, not every such curve was filed as active; the % refers to the signal ratio). In outline: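 16 h compound exposure (37 C) of p53 response element–bla cells, preceded by 5 h recovery at 37 C/5% CO2; read-out via LiveBLAzer B/G FRET substrate, 2 h RT, fluorescence intensity.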
Assay [9] addresses 5-hydroxytryptamine receptor 2A (Homo sapiens) (UniProt P28223). Put plainly: 5-hydroxytryptamine receptor 2A (HTR2A) small molecule agonists, cell-based qHTS assay (AID 1963587). Further: nearly all actives have a fitted effect of over 30% in size. Further: potency means the concentration at half of the fitted maximal effect. In outline: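 HTR2A-CHO cells, plated 18 h at 37 C/5% CO2, dye-loaded 1 h at 37 C; compounds in DMSO added by pin tool (agonist mode). Intracellular calcium flux read as kinetic fluorescence on FDSS over 2 min at 1 s intervals.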

Assay [10] addresses Muscarinic acetylcholine receptor M1 (Homo sapiens) (UniProt P11229). The experiment in a line: Cholinergic receptor muscarinic 1 (CHRM1) small molecule antagonists, cell-based qHTS assay (AID 1963588). Further: nearly all actives have a fitted effect of over 40% in size. In outline:
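Compounds were tested at 15 concentrations in three independent runs. Dye-loaded CHRM1-CHO cells were exposed 5 min at room temperature before stimulation by acetylcholine added at 50nM. Intracellular calcium was read kinetically on FDSS for 3 min.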

For assay [11] the target is unchanged. Put plainly: Cholinergic receptor muscarinic 1 (CHRM1) small molecule agonists, cell-based qHTS assay (AID 1963589). Further: nearly all actives have a fitted effect of over 35% in size. In outline: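 Homogeneous fluorescence calcium flux, agonist mode. Human M1-expressing CHO cells; compound dosed at 15 concentrations, three independent runs; signal sampled every 1 sec.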
Assay [12] is described as follows: cAMP Responsive Elements (CRE) small molecule agonists, cell-based qHTS assay (AID 1963590). The method, boiled down: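 HEK 293T cells stably bearing CRE-bla were plated at 2,000 cells per well and rested 18 h. Compounds, positive controls or DMSO were added for 3 h at 37 C. LiveBLAzer B/G substrate was then loaded for 2 h at room temperature.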
A short description of assay [13]: cAMP Responsive Elements (CRE) small molecule antagonists, cell-based qHTS assay (AID 1963591; active means well fitted inhibition curve with a large enough effect in the signal ratio in the repeat runs, not every such curve was filed as active; the % refers to the signal ratio). In outline:
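First, CRE-bla HEK293T cells settled 18 h at 37 C. Next, compound and 0.25 uM final NKH477 were applied for 3 h. Last, LiveBLAzer B/G substrate was loaded for 2 h at room temperature.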

Assay [14] concerns the target Beta-2 adrenergic receptor (Homo sapiens) (UniProt P07550). Put plainly: Adrenergic beta2 receptor (ADRB2) small molecule antagonists, cell-based qHTS assay (AID 1963592). Further: series mostly up to about 92 µM; nearly all actives have a fitted effect of over 50% in size. The method, boiled down: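 Assay format: CHO-ADRB2 cells, 18-20hr seeding at 37C/5% CO2, then compound plus 1nM isoproterenol agonist mix for 0.5hr RT. Homogeneous time-resolved fluorescence cAMP detection after 1hr, expressed as 665/615 nm ratio.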

For assay [15] the target is unchanged. Put plainly: Adrenergic beta2 receptor (ADRB2) small molecule agonists, cell-based qHTS assay (AID 1963593).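 Further: CHO cells stably overexpressing human ADRB2.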 In outline:
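CHO cells stably over-expressing ADRB2 were plated overnight at 37C, then dosed with compounds plus a stimulation mix containing 100uM IBMX and 25uM Ro-20-1724 for 0.5hr at room temperature. cAMP was measured by HTRF competition, 1hr.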

For assay [16], the target named is D(2) dopamine receptor (Homo sapiens) (UniProt P14416). The experiment in a line: Dopamine D2 receptor (DRD2) small molecule agonists, cell-based qHTS assay (AID 1963594). Further: nearly all actives have a fitted effect of over 35% in size. In outline:
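HEK293 cells stably expressing DRD2 were cultured 24 h at 37 C, then given Ro20-1724 (0.1 mM final) and compounds for 10 min at room temperature. NKH477 (200nM) was then added for 30 min. cAMP was read by HTRF.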

Assay [17] has the same target. Put plainly: Dopamine D2 receptor (DRD2) small molecule antagonists, cell-based qHTS assay (AID 1963595; active means well fitted inhibition curve with a large enough effect in the signal ratio in the repeat runs, with a control signal flat; the % refers to the signal ratio). The method, boiled down:
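Cells were plated and grown for 24 h at 37 °C. Ro20-1724 (0.1 mM final) went in first, then compound for 10 min. NKH477 (200 nM) with quinpirole (12 nM) followed for 30 min at RT, then HTRF detection reagents for 1 h.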

A short description of assay [18]: p53 small molecule agonists, cell-based qHTS assay with human liver microsomes (AID 1963577).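 Further: p53 response element beta-lactamase reporter cells with liver microsomes plus NADPH.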 The method, boiled down: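 Reporter activation was measured by LiveBLAzer fluorescence intensity in p53RE-bla cells, which had been exposed to compounds for 16 h at 37 C alongside 0.5 mg/mL human liver microsomes and 0.5 mg/mL NADPH (final concentrations).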
For assay [19], the target named is 5-hydroxytryptamine receptor 2A (Homo sapiens) (UniProt P28223). The experiment in a line: 5-hydroxytryptamine receptor 2A (HTR2A) small molecule antagonists, cell-based qHTS assay (AID 1963586). Further: nearly all actives have a fitted effect of over 45% in size. The method, boiled down:
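CHO cells stably expressing human HTR2A were plated for 18 h at 37 C, then loaded with calcium dye for 1 h. Compounds were preincubated 5 min at room temperature before DOI (4 nM solution) was added. Kinetic fluorescence was read for 3 min.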

Assay [20] in a line: p53 small molecule agonists, cell-based qHTS assay: qHTS cell viability counter screen (AID 1963581). Further: nearly all actives have a fitted effect of over 45% in size. In outline:
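ATP content measured by luminescence in HCT-116 p53RE-bla cells treated 16 h at 37 C, same wells as the reporter screen.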

“And” between values parts separate entries of the source, which are not always exact repeats. Identical values can stand only once. Results filed as inconclusive are left out. More than one record can exist for a structure, and the calls need not agree. The source made the active and inactive calls. Unless noted, the call rests on the fitted dose curve.

Chain of 5-hydroxytryptamine receptor 2A (Homo sapiens) (P28223 whole entry, looked up): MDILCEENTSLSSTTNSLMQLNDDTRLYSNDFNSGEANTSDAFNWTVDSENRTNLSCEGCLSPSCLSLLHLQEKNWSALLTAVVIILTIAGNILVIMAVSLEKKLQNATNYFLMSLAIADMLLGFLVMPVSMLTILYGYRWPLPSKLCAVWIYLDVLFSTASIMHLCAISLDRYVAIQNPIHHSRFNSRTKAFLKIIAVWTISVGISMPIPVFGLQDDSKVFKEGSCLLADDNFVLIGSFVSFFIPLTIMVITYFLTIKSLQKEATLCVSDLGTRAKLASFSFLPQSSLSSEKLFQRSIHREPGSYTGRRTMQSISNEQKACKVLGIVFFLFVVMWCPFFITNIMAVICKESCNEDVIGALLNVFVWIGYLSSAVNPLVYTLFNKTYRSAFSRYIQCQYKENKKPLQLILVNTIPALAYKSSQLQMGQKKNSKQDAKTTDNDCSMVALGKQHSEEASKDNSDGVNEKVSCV
Chain of KiSS-1 receptor (Homo sapiens) (Q969F8 whole entry, looked up): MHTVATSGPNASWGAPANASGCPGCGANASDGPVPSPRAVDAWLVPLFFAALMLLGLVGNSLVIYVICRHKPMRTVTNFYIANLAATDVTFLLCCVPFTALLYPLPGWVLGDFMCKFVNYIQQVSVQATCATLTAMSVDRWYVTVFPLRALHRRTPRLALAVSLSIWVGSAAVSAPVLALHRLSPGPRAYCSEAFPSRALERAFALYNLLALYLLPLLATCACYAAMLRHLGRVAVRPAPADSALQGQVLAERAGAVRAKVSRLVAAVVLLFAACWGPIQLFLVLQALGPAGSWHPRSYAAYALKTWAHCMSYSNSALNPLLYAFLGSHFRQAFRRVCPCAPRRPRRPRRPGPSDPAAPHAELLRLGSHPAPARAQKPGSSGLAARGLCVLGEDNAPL
Chain of Beta-2 adrenergic receptor (Homo sapiens) (P07550 whole entry, looked up): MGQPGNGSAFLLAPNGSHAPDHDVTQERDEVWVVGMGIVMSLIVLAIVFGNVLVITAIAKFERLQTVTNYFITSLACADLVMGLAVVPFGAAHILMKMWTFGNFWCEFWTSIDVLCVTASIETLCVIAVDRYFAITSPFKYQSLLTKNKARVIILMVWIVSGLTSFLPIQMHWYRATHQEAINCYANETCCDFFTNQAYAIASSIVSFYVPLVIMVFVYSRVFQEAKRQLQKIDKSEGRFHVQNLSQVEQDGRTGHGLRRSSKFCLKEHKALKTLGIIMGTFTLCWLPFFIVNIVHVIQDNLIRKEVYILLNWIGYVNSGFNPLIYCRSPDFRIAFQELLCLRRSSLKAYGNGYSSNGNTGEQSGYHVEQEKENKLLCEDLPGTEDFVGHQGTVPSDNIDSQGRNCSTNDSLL
Chain of D(2) dopamine receptor (Homo sapiens) (P14416 whole entry, looked up): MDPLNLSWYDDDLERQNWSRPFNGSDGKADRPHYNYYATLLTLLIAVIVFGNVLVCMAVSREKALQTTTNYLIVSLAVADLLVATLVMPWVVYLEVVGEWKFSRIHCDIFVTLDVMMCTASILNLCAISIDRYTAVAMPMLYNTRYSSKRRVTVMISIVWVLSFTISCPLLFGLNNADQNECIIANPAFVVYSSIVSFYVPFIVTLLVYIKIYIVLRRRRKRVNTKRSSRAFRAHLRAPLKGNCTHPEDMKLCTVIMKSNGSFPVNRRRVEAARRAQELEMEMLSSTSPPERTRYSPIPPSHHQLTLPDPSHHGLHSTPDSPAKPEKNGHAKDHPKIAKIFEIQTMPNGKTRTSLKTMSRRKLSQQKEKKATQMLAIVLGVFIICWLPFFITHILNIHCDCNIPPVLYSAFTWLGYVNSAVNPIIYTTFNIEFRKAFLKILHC
Chain of Muscarinic acetylcholine receptor M1 (Homo sapiens) (P11229 whole entry, looked up): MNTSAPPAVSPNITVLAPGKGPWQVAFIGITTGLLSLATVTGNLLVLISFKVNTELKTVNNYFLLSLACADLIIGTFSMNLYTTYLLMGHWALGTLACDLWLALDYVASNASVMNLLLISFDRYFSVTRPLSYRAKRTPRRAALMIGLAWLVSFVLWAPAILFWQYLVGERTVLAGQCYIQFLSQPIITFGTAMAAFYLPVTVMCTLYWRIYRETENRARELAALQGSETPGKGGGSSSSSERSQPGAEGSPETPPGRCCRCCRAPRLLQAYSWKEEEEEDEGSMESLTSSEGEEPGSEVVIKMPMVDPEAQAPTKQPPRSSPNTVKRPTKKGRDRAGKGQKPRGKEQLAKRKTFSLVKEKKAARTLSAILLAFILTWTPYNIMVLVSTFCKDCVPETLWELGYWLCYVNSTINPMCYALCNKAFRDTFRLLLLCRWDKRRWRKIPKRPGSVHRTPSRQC

For `ClC(Br)Br`, the Potency result in [1], in [2], in assay [3], in assay [4], in assay [5] and in assay [6] was “inactive” each time. For the same molecule, the Potency entry in [7], in [8], in assay [9], in assay [10], in [11] and in assay [12] was “inactive” each time. In addition, the Potency result in assay [13], in assay [14], in assay [15], in [16] and in assay [17] was “inactive” each time.

With `Cc1c(COC(=O)[C@@H]2[C@H](/C=C(\Cl)C(F)(F)F)C2(C)C)cccc1-c1ccccc1`, the Potency in assay [1] is 53.2 µM (active) and 27.2 µM (active); in assay [9], 38 µM (active) and inactive. For the same molecule, the Potency entry in assay [2], in assay [3], in assay [4], in assay [18], in assay [5] and in [7] was “inactive” in each case. The Potency entry in assay [19], in assay [10], in assay [11], in assay [12], in assay [13] and in assay [14] was “inactive” throughout. For the same molecule, the Potency result in assay [15], in assay [16] and in assay [17] was “inactive” in each case.

For `CN[C@@H](C)[C@H](O)c1ccccc1`, the Potency entry in assay [1], in [2], in assay [3], in [4], in assay [18] and in assay [5] was “inactive” in each case. The Potency result in assay [7], in assay [20], in assay [8], in assay [19], in assay [9] and in [10] was “inactive” in each case. Also, the Potency result in [11], in [12], in [13], in assay [14], in [15] and in assay [16] was “inactive” throughout. Also, the Potency entry in assay [17] was “inactive”.

In the case of `[Cl][Sb]([Cl])[Cl]`, the Potency in assay [1] was 27.3 µM (active). The Potency entry in [2], in [3], in assay [4], in assay [5], in [6] and in [7] was “inactive” each time. For the same molecule, the Potency result in assay [20], in assay [8], in assay [19], in assay [9], in assay [10] and in assay [11] was “inactive” each time. Moreover, the Potency result in assay [12], in [13], in [14], in assay [15], in assay [16] and in assay [17] was “inactive” in each case.

Turning to `CC(=O)[C@H]1CC[C@H]2[C@@H]3CC[C@H]4C[C@H](O)CC[C@]4(C)[C@H]3C(=O)C[C@]12C`, the Potency entry in [1], in [2], in assay [3], in assay [4], in assay [18] and in assay [5] was “inactive” each time. The Potency result in [7], in [20], in assay [8], in assay [19], in assay [9] and in assay [10] was “inactive” in each case. For the same molecule, the Potency entry in [11], in assay [12], in assay [14], in assay [15], in assay [16] and in [17] was “inactive” each time.

On to `O=S1OC[C@@H]2[C@H](CO1)[C@]1(Cl)C(Cl)=C(Cl)[C@@]2(Cl)C1(Cl)Cl` (stereo partly specified), for which, in assay [1], the Potency was 24.3 µM (active). For the same molecule, the Potency result in assay [2], in [3], in [4], in assay [18], in assay [5] and in [7] was “inactive” throughout. The Potency result in assay [20], in assay [19], in [9], in assay [10], in assay [11] and in assay [14] was “inactive” in each case. In [16], the Potency entry is “inactive”.

For the molecule `CCCN(CC1CC1)c1c([N+](=O)[O-])cc(C(F)(F)F)cc1[N+](=O)[O-]`, in assay [1], the Potency was 48.6 µM (active). For the same molecule, the Potency entry in [2], in assay [3], in assay [4], in assay [18], in [5] and in assay [7] was “inactive” in each case. Further, the Potency result in assay [20], in assay [8], in assay [19], in assay [9], in assay [10] and in assay [11] was “inactive” throughout. Also, the Potency result in assay [12], in assay [14], in assay [16] and in assay [17] was “inactive” each time.

For the origin of these results see PubChem BioAssay (Tox21).
